SMILES strings stand for the structures. Results filed as inconclusive are left out. A number with no mark means an inactive call. Activity calls are given as the source filed them. Calls come from the whole dose curve; as a rule, active = well fitted cell-killing curve with a large enough effect; inconclusive = small, poorly fitted or top-dose-only effect; inactive = flat fitted curve, though single readings scatter.
Potency is the fitted concentration of half-maximal effect.

A short description of the assay: Quantitative highthroughput screen to assess conditional lethalithy of P12 Ichikawa cells grown in RPMI1640 with untreated serum (RPMI+s) (AID 1963881). Note: nearly all actives have a fitted effect of over 35% in size. Conditions: ATP luminescence, 48 h; Potency: viability; series mostly up to 45.8 µM; viability: at the top concentration. An excerpt:
Assay Provider: Jason Cantor Ph.D.
Department of Biochemistry
University of Wisconsin-Madison, Madison, WI, USA
Chemical screening studies have identified drug sensitivities across hundreds of cancer cell lines but most putative therapeutics fail to translate. Discovery and development of drug candidates in models that more accurately reflect nutrient levels in human blood is a major challenge. Here we performed high-throughput screens in conventional versus Human Plasma-Like Medium (HPLM) to identify compounds that were "missed" when screening using the artificial culture condition. Sets of conditional anticancer compounds spanned phases of clinical development and included non-oncology drugs were assessed. […] We also traced conditional phenotypes for several chemotherapeutics to availability of HPLM-specific metabolites and confirmed others for compounds whose reported targets are encoded by nonessential genes. Our findings establish generalizable strategies for exploiting conditional lethality in HPLM to reveal therapeutic candidates and mechanisms of action in cancer cells.
Described herein are the results of each viability screens against three cell lines: NOMO1 (an acute myeloid leukemia cell line); P12-Ichikawa (a T-cell acute lymphoblastic leukemia); and SEM (a B-cell ALL). Each assay was screened using 3 different cell culture media: homemade human plasma-Like medium with 10% dialyzed fetal bovine serum (HPLM+ds); RPMI1640 with 10% untreated FBS and 5mM glucose (RPMI+s); and RPMI1640 with 10% dialyzed fetal bovine serum and 5 mM glucose (RPMI+ds).
PROTOCOL TABLE (as described by Inglese J, Shamu CE and Guy RK. 2007)
SEQUENCE No. (e.g., 1, 2, 3, etc.); […] (e.g., Cells, Incubation, Reagent, etc.); VALUE and DESCRIPTION.
1; Cells; 5 uL; white, solid bottom 1536-well Greiner assay plate.
2; Compounds; 23 nL; Kalypsis pin tool (Wako USA) equipped with a 1536-well pin head to transfer to the assay plates.
3; Incubation; 48 hours; 37C incubation.
4; Reagent; 3 uL; CellTiter Glo (Promega).
5; Incubation; 5 min, room temperature
6; Detection; Luminescence, Viewlux PerkinElmer.
NOTES (numbers refer to Sequence numbers above)
1. Briefly, 5 ul of cell reagent was dispensed using a Multidrop Combi Dispenser. The NOMO1 and SEM cells were plated at 500 cells/well and the P12-Ichikawa line at 1000 cells/well.
2. After seeding the cells, 23 nL of MIPE 4.1 library compounds (in DMSO) were added to each plate using a Kalypsys 1536 Pintool dispenser. Bortezomib at final concentration of […] and DMSO were added to each plate as positive and negative controls respectively. For each screen, MIPE 4.1 compounds were added over an eleven-point concentration range […] in 3-fold dilutions.
3. Each plate was covered with a stainless steel gasketed lid to prevent evaporation and incubated for 48 hour at 37C, 95% relative humidity, and 5% CO2.
4-5. Three microliter CellTilter-GloTM luminescent substrate mix (Promega) reagent was added to the assay plate and incubated at room temperature for 5 min.
6. The luminescence signal was measured using a ViewLux (PerkinElmer) multiplate reader with a 2 second exposure time per plate. Data for each compound were normalized as percent viability such that measurements for DMSO and the empty well controls in each plate were defined as 100% and 0%, respectively.
For the compound `CC(c1cc2ccccc2s1)N(O)C(N)=O` (stereo not given), the “viability” value was 94.9%. Regarding `COc1cccc2c(NCc3ccccc3)nc(-n3c(N)nc4ccccc43)nc12`, the Potency was 16.6 µM (active). In the case of `CC1(C)O[C@H]2C[C@@H]3[C@H]4CCC5=CC(=O)C=C[C@]5(C)[C@@]4(F)[C@@H](O)C[C@]3(C)[C@]2(C(=O)CO)O1`, the Potency was 0.743 µM (active). For `COc1cc(C=CC(=O)O)ccc1O`, the “viability” value is 110%. For `COCCn1c2c([n+](Cc3cnccn3)c1C)C(=O)c1ccccc1C2=O`, the Potency is 0.166 µM (active). In the case of `O=C(O)C(=O)Nc1cccc(C2=NN=N[N]2)c1`, the “viability” value was 90%.

On to `Cc1ccc(CN2CCNCC2)cc1NC(=O)CNc1ccc(F)c(F)c1`, for which the “viability” value is 105%. On the same count and under the same terms, the same measure for `Nc1c2c(nc3ccccc13)CCCC2`: 86.9%. For the compound `CC(C)(C)C(=O)OCOP(=O)(COCCn1cnc2c(N)ncnc21)OCOC(=O)C(C)(C)C`, the Potency is 0.332 µM (active). On the same count and under the same terms, the same measure for `O=C1NC(=O)C(=Cc2ccc(-c3ccc(F)cc3O)o2)S1`: 6.62 µM (active).

Consider `CC(C)(C)c1nc(-c2cccc(NS(=O)(=O)c3c(F)cccc3F)c2F)c(-c2ccnc(N)n2)s1`, for which the Potency was 2.96 µM (active). Turning to `O=C(CN1C(=O)C2(CCCC2)NC[C@H]1c1cc(F)cc(F)c1)Nc1ccc2c(c1)C[C@@]1(C2)C(=O)Nc2ncccc21`, the “viability” value was 101%.

Consider `CC(C)(O)Cn1c(NC(=O)c2ccc(-c3cn[nH]c3)s2)nc2cc(CN3CCOCC3)ccc21`, for which the Potency was 2.96 µM (active). `CC(=O)OCC(CCn1cnc2cnc(N)nc21)COC(C)=O`: the “viability” value is 100%.

Turning to `COc1cc(F)c(C(C)C)cc1-c1ccc(C(F)(F)F)cc1CN1C(=O)O[C@H](c2cc(C(F)(F)F)cc(C(F)(F)F)c2)[C@@H]1C`, the “viability” value was 104%. The same measure, in the same setting: the same measure for `Fc1ccc(C(c2ccc(F)cc2)N2CCN(CC=Cc3ccccc3)CC2)cc1`: 101%. Turning to `Cc1c(CCOc2ccc(C(=O)O)cc2)c2cc(Cl)ccc2n1C(c1ccccc1)c1ccccc1`, the “viability” value is 87.9%.

Consider `CN(C)c1nc(Cc2ccc(NC(=O)c3ccc4ccccc4c3)cc2)nc(Cl)c1CC(=O)O`, for which the Potency was 2.96 µM (active).

As for `Cc1nc2c([nH]1)CCN(C(=O)c1ccc(NC(=O)c3ccccc3-c3ccccc3)cc1)c1ccccc1-2`, the “viability” value was 98.7%. For `COC(=O)Nc1nc2ccc(C(=O)c3cccs3)cc2[nH]1`, the Potency is 0.0296 µM (active).

As to `N#Cc1c(NC(=O)c2cccc3ccccc23)sc2c1CCCC2`, the Potency is 0.662 µM (active). As for `NS(=O)(=O)c1ccc(Nc2nc(OCC3CCCCC3)c3[nH]cnc3n2)cc1`, the Potency was 0.372 µM (active). Still for that read-out and setting: with `O=C(c1ccc(F)c(F)c1Nc1ccc(I)cc1F)N1CC(O)([C@H]2CCCCN2)C1` the figure was 8.33 µM (active).

As to `Cc1ccc(-c2ncn(-c3ccc(Nc4nccc(-c5cccc(N6CCOCC6)c5)n4)cc3)n2)cn1`, the Potency is 0.296 µM (active). Consider `COc1cc(C(C)C)c2c(c1)S(=O)(=O)N(COc1cc(=O)n3cccc(OCCN4CCCCC4)c3n1)C2=O`, for which the “viability” value was 90.4%. On to `Cn1cnc(-c2cc3nccc(Oc4ccc(NC(=S)NC(=O)Cc5ccccc5)cc4F)c3s2)c1`, for which the Potency was 18.7 µM (active). On to `CC1(C)SCCN(S(=O)(=O)c2ccc(OCC#CCO)cc2)[C@@H]1C(=O)NO`, for which the “viability” value was 100%.

On to `O=c1cc(-c2ccc(O)cc2)oc2cc(O)cc(O)c12`, for which the “viability” value is 97.9%. On to `CON=C(C(=O)N[C@@H]1C(=O)N2C(C(=O)O)=C(Cn3ccc(=N)n3CCO)CS[C@H]12)c1csc(N)n1`, for which the “viability” value was 96.2%. On the same count and under the same terms, the same measure for `O=S(=O)(NCCNCC=Cc1ccc(Br)cc1)c1cccc2cnccc12`: 76.1%; for `O=C(Nc1cc(Cl)cc2c1[nH]c1cnccc12)c1cccnc1`: 106%. For the compound `O=c1cc(-c2ccccc2)oc2cc(O)cc(O)c12`, the Potency was 20.9 µM (active). For the compound `COc1ccc2c(Oc3ccc(NC(=O)c4c(C)n(CC(C)(C)O)n(-c5ccccc5)c4=O)cc3F)ccnc2c1`, the “viability” value is 97.4%.

With `NC(=O)NN=Cc1ccc([N+](=O)[O-])o1`, the “viability” value is 104%. `CCOc1cc2ncc(C#N)c(Nc3ccc(OCc4ccccn4)c(Cl)c3)c2cc1NC(=O)C=CCN(C)C`: the Potency was 1.05 µM (active). Turning to `N[C@@]1(C(=O)O)CS(=O)(=O)[C@H]2[C@H](C(=O)O)[C@H]21`, the “viability” value was 98.3%. `NC1=N[C@H]2[C@H](CS[C@H]2CCCCC(=O)O)N1`: the “viability” value is 112% [at 23.2 µM].

For the compound `Cc1nn(C)c2c1C(c1ccc(C(F)(F)F)cc1)C(C#N)=C(N)O2` (stereo not given), the “viability” value is 109%. As for `CC(C)(C(=O)NCC(F)(F)C(F)(F)F)C(=O)N[C@@H]1C(=O)Nc2ccccc2-c2ccccc21`, the Potency is 2.96 µM (active).

For `NC1CCC(Nc2nc(Nc3ccc(C(=O)N4CCCCC4)cc3)c3ncn(-c4cccc(F)c4)c3n2)CC1` (stereo not given), the “viability” value was 97.9%.

As usually defined, the viability is a read-out of living cells in per cent, often relative to untreated cells.
